Measurements: PubChem BioAssay AID1159580 (chemical genetic matrix, 2015)
The campaign covered roughly 5,500 compounds. About 2,000 (36%) were called active. Not shown: some 18% with an inconclusive outcome. Cut-off read from the data, not from the text of the source: active = normalized growth mostly below about 0.91 (no sharp cut-off); inconclusive = no clear call, values can overlap the other calls; inactive = mostly above about 0.92. This is one part of the list.

Assay: chemical genetic growth profiling, strain panel (AID 1159580);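 note: tested at 20 µM; growth read once vehicle control cultures reached saturation at 30 °C; 1 = growth at the plate median or of vehicle wells; lower values mean less growth of the strain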
Conditions: S. cerevisiae deletion strains, growth OD

Measured: normalized growth

COc1ccc(/C=C2\CSc3ccc(F)cc3C2=O)cc1
inactive: locus YAR019C, strain CDC15, active compounds read low 0.955 | locus YBL105C, strain PKC1, active compounds read low 0.96 | locus YBR135W, strain CKS1, active compounds read low 0.951 | locus YBR136W, strain MEC1, active compounds read low 0.971 | locus YBR160W, strain CDC28, active compounds read low 0.961 | locus YDL017W, strain CDC7, active compounds read low 0.966 | locus YDL028C, strain MPS1, active compounds read low 0.931 | locus YDL101C, strain DUN1, active compounds read low 0.968 | locus YDL108W, strain KIN28, active compounds read low 0.955 | locus YDL132W, strain cdc53, active compounds read low 0.947 | locus YDL214C, strain PRR2, active compounds read low 0.932 | locus YDR052C, strain DBF4, active compounds read low 0.977 | locus YDR054C, strain cdc34, active compounds read low 0.953 | locus YDR226W, strain ADK1, active compounds read low 0.965 | locus YDR477W, strain SNF1, active compounds read low 0.916 | locus YER123W, strain YCK3, active compounds read low 0.896 | locus YER133W, strain GLC7, active compounds read low 0.916 | locus YFL009W, strain cdc4, active compounds read low 0.934 | locus YFL029C, strain CAK1, active compounds read low 0.947 | locus YFR003C, strain YPI1, active compounds read low 0.96 | locus YFR019W, strain FAB1, active compounds read low 0.953 | locus YFR028C, strain CDC14, active compounds read low 0.93 | locus YGR040W, strain KSS1, active compounds read low 0.917 | locus YGR052W, strain FMP48, active compounds read low 0.939 | locus YGR092W, strain DBF2, active compounds read low 0.925 | locus YHR079C, strain IRE1, active compounds read low 0.909 | locus YHR082C, strain KSP1, active compounds read low 0.949 | locus YHR205W, strain SCH9, active compounds read low 0.899 | locus YIL147C, strain SLN1, active compounds read low 0.969 | locus YJL095W, strain BCK1, active compounds read low 0.9 | locus YJL128C, strain PBS2, active compounds read low 0.91 | locus YJL157C, strain FAR1, active compounds read low 0.927 | locus YJR016C, strain ILV3, active compounds read low 0.973 | locus YJR066W, strain TOR1 (second series), active compounds read low 0.909 | locus YJR066W, strain TOR1, active compounds read low 0.874 | locus YKL048C, strain ELM1, active compounds read low 0.949 | locus YKL067W, strain YNK1, active compounds read low 0.911 | locus YKL101W, strain HSL1, active compounds read low 0.927 | locus YKL193C, strain SDS22, active compounds read low 0.941 | locus YKL203C, strain TOR2, active compounds read low 1.01 | locus YLR133W, strain CKI1, active compounds read low 0.949 | locus YLR403W, strain SFP1, active compounds read low 0.928 | locus YML070W, strain DAK1, active compounds read low 0.91 | locus YMR001C, strain CDC5, active compounds read low 0.952 | locus YMR205C, strain PFK2 (second series), active compounds read low 0.942 | locus YMR277W, strain FCP1, active compounds read low 0.929 | locus YNL006W, strain LST8, active compounds read low 0.967 | locus YNL020C, strain ARK1, active compounds read low 0.955 | locus YNL161W, strain CBK1, active compounds read low 0.951 | locus YNL183C, strain NPR1, active compounds read low 0.935 | locus YNL207W, strain RIO2, active compounds read low 0.969 | locus YNL222W, strain SSU72, active compounds read low 0.952 | locus YNL307C, strain MCK1 (second series), active compounds read low 0.927 | locus YOL078W, strain AVO1, active compounds read low 0.94 | locus YOL136C, strain PFK27, active compounds read low 0.902 | locus YOR061W, strain CKA2, active compounds read low 0.933 | locus YOR119C, strain RIO1, active compounds read low 0.95 | locus YOR231W, strain MKK1, active compounds read low 0.879 | locus YOR329C, strain SCD5, active compounds read low 0.964 | locus YPL031C, strain PHO85, active compounds read low 0.914 | locus YPL153C, strain RAD53, active compounds read low 0.929 | locus YPL204W, strain HRR25, active compounds read low 0.912 | locus YPL209C, strain IPL1, active compounds read low 0.959 | locus YPL256C, strain CLN2, active compounds read low 0.87 | locus YPR025C, strain CCL1, active compounds read low 0.958 | locus YPR106W, strain ISR1, active compounds read low 0.962 | locus YPR111W, strain DBF20, active compounds read low 0.938 | strain NNK1, active compounds read low 0.962 | strain TSCII, active compounds read low 0.946
active: locus YHR030C, strain SLT2, active compounds read low 0.771 | locus YLR113W, strain HOG1, active compounds read low 0.763
